Experimental data: PubChem BioAssay (NCI)
“And” between values parts separate entries of the source, which are not always exact repeats. Equal entries are not always repeated. This is part of a sample that, as a whole, favours compounds with a hit. Of some 83,000 tested, about 20% had one in any assay.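 Plates (96-well) were seeded with cells, treated with compound at one concentration, and incubated for 48 hours before percent growth was determined.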 The source made the active and inactive calls. How the source made its calls: active means growth percent below 10; inactive means the rest.

Tests used:
Assay in all cases: NCI-60 one-dose screen, 48 h (100 = growth as untreated, 0 = no growth, -100 = all killed)
Conditions in all cases: 10 µM unless noted
[1] = tested on: HCT-15 colon
[2] = tested on: HT29 colon
[3] = tested on: SNB-75 CNS
[4] = tested on: SNB-19 CNS
[5] = tested on: U251 CNS
[6] = tested on: PC-3 prostate
[7] = tested on: SK-MEL-5 melanoma
[8] = tested on: UACC-62 melanoma
[9] = tested on: LOX IMVI melanoma
[10] = tested on: SK-MEL-28 melanoma

| Compound | growth [1] | growth [2] | growth [3] | growth [4] | growth [5] | growth [6] | growth [7] | growth [8] | growth [9] | growth [10] |
| --- | --- | --- | --- | --- | --- | --- | --- | --- | --- | --- |
| Nc1ccc(Cl)c(S(=O)(=O)O)c1 | 101% (inactive) | 105% (inactive) | 93.3% (inactive) | 94.4% (inactive) | 99.8% (inactive) | 108% (inactive) | 101% (inactive) | 102% (inactive) | 97.5% (inactive) | 106% (inactive) |
| CCOP(=O)(OCC)/C(C#N)=C/c1c(C)[nH]c2ccccc12 | 108% (inactive) | 106% (inactive) | 49.8% (inactive) | 94.6% (inactive) | 88.9% (inactive) | 83.3% (inactive) | 91.3% (inactive) | 82.3% (inactive) | 89.7% (inactive) | 113% (inactive) |
| O=C1c2ccccc2CN1c1ccccc1 | 107% (inactive) | 82.4% (inactive) | 102% (inactive) | 88.9% (inactive) | 101% (inactive) | 116% (inactive) | 96.5% (inactive) | 85.9% (inactive) | 113% (inactive) | 120% (inactive) |
| CN(C)c1ccc(C(=N)c2ccc(N(C)C)cc2)cc1 | 23.5% (inactive) and 20.9% (inactive) | 2.09% (active) and 4.13% (active) | -30.8% (active) and 8.36% (active) | 41.1% (inactive) and 38.3% (inactive) | 16.6% (inactive) and 17.1% (inactive) | 66% (inactive) and 47.3% (inactive) | 7.19% (active) and 22.7% (inactive) | 31.4% (inactive) and 31.8% (inactive) | 28.9% (inactive) and 33.9% (inactive) | 44% (inactive) and 36% (inactive) |
| O=C(O)Cc1cc(=O)[nH]n(-c2ccccc2)c1=O | 107% (inactive) | 103% (inactive) | 91.3% (inactive) | 119% (inactive) | 99.9% (inactive) | 94% (inactive) | 107% (inactive) | 101% (inactive) | 100% (inactive) | 110% (inactive) |
| CC(CN(C)C)CN1c2ccccc2Sc2ccccc21 (stereo not given) | 84.8% (inactive) and 89.2% (inactive) and 84.7% (inactive) | 56.1% (inactive) and 71.1% (inactive) and 67.4% (inactive) | 64.2% (inactive) and 60.6% (inactive) and 43.4% (inactive) | 94.6% (inactive) and 80.4% (inactive) and 91.2% (inactive) | 73.4% (inactive) and 87.5% (inactive) and 76.9% (inactive) | 63.7% (inactive) and -49.1% (active) and 52.7% (inactive) | 87.1% (inactive) and 74% (inactive) and 89.3% (inactive) | 92.8% (inactive) and 65.9% (inactive) | 80.6% (inactive) and 83.5% (inactive) and 73.2% (inactive) | 87.6% (inactive) and 113% (inactive) and 68.2% (inactive) |
| Nc1[nH][nH]c(=O)c1N=Nc1ccccc1 | 96.3% (inactive) and 106% (inactive) | 107% (inactive) and 88.8% (inactive) | 79.3% (inactive) and 111% (inactive) | 99.5% (inactive) and 112% (inactive) | 109% (inactive) and 105% (inactive) | 99% (inactive) and 101% (inactive) | 104% (inactive) and 99.5% (inactive) | 96.3% (inactive) and 109% (inactive) | 105% (inactive) and 100% (inactive) | 111% (inactive) and 118% (inactive) |
| Cc1cc(-c2ccc(N=Nc3c(C)nn(-c4ccc(S(=O)(=O)O)cc4)c3O)c(C)c2)ccc1N=Nc1ccc(O)c(C(=O)O)c1 | 97.9% (inactive) | 115% (inactive) | 99.9% (inactive) | 99.9% (inactive) | 99.1% (inactive) | 98.2% (inactive) | 98.7% (inactive) | 91.2% (inactive) | 95.4% (inactive) | 106% (inactive) |
| N#Cc1c(N)nc2c(c(-c3ccc(Cl)cc3)nn2-c2ccccc2)c1C#N | 98.6% [100 µM] (inactive) | 106% [100 µM] (inactive) | 104% [100 µM] (inactive) | 99.6% [100 µM] (inactive) | 92.8% [100 µM] (inactive) | 98.6% [100 µM] (inactive) | 103% [100 µM] (inactive) | 97.9% [100 µM] (inactive) | 96.6% [100 µM] (inactive) | 114% [100 µM] (inactive) |
| COc1ccccc1OCC(O)CO (stereo not given) | 95.1% (inactive) and 105% (inactive) | 100% (inactive) and 103% (inactive) | 87.7% (inactive) and 90.7% (inactive) | 96.4% (inactive) and 84.9% (inactive) | 96.9% (inactive) and 81.3% (inactive) | 52.3% (inactive) and 91.5% (inactive) | 104% (inactive) and 100% (inactive) | 100% (inactive) | 99.5% (inactive) and 100% (inactive) | 95.5% (inactive) and 108% (inactive) |
| CC1CCC(=O)N1c1ccc(N)cc1 (stereo not given) | 108% (inactive) | 96.6% (inactive) | 97.4% (inactive) | 97.8% (inactive) | 97.3% (inactive) | 94.4% (inactive) | 98.9% (inactive) | 100% (inactive) | 95.1% (inactive) | 107% (inactive) |
| Cc1nc2c(=O)[nH]c(=S)[nH]c2[nH]c1=O | 105% (inactive) and 104% (inactive) | 104% (inactive) and 105% (inactive) | 97.4% (inactive) and 84.1% (inactive) | 104% (inactive) and 102% (inactive) | 113% (inactive) and 104% (inactive) | 105% (inactive) and 96.7% (inactive) | 111% (inactive) | 104% (inactive) and 100% (inactive) | 96% (inactive) | 111% (inactive) and 112% (inactive) |
| CCOC(=O)NC(N)=O | 105% (inactive) and 98% (inactive) | 99.9% (inactive) and 106% (inactive) | 84.3% (inactive) and 87.6% (inactive) | 103% (inactive) and 100% (inactive) | 101% (inactive) and 96.4% (inactive) | 99.3% (inactive) and 92.8% (inactive) | 101% (inactive) | 103% (inactive) | 97.9% (inactive) and 94.7% (inactive) | 112% (inactive) and 108% (inactive) |
| OC(CC(c1ccccc1)c1cccc2ccccc12)(c1ccccc1)c1ccccc1 (stereo not given) | 78.9% (inactive) and 68.3% (inactive) | 68.2% (inactive) and 52.6% (inactive) | 103% (inactive) and 74.6% (inactive) | 95.5% (inactive) and 94.7% (inactive) | 90.4% (inactive) and 87.7% (inactive) | 60.6% (inactive) and 56.4% (inactive) | 88.3% (inactive) and 95.5% (inactive) | 76.7% (inactive) and 79.4% (inactive) | 80.5% (inactive) and 74.8% (inactive) | 95.8% (inactive) and 100% (inactive) |
| CC(C)(C)C1=CC(=O)C(C(C)(C)C)=CC1=O | 97.9% (inactive) and 105% (inactive) | 109% (inactive) and 99.8% (inactive) | 104% (inactive) and 96.6% (inactive) | 86.2% (inactive) and 101% (inactive) | 96.2% (inactive) and 94.2% (inactive) | 90.8% (inactive) and 101% (inactive) | 93.5% (inactive) and 108% (inactive) | 87.1% (inactive) and 99.6% (inactive) | 91.6% (inactive) and 99.5% (inactive) | 114% (inactive) and 109% (inactive) |
| Nc1c(Cl)cc2c(c1Br)C(=O)c1ccccc1C2=O | 88.9% (inactive) | 100% (inactive) | 94.2% (inactive) | 88.8% (inactive) | 95.8% (inactive) | 97.7% (inactive) | 89.4% (inactive) | 77% (inactive) | 94.2% (inactive) | 113% (inactive) |
| N#Cc1c[nH]n2ccnc12 | 104% (inactive) | 91.2% (inactive) | 103% (inactive) | 108% (inactive) | 92.4% (inactive) | 97.9% (inactive) | 115% (inactive) | 106% (inactive) | 96.1% (inactive) | 107% (inactive) |
| CC1(C)OC(=O)C(=Cc2ccc(C#N)cc2)C(=O)O1 | 109% (inactive) and 104% (inactive) | 97.7% (inactive) and 100% (inactive) | 97% (inactive) and 96.4% (inactive) | 98.9% (inactive) and 101% (inactive) | 89.7% (inactive) | 84.3% (inactive) and 99.2% (inactive) | 95.6% (inactive) | 101% (inactive) and 117% (inactive) | 103% (inactive) | 114% (inactive) and 101% (inactive) |
| COc1ccc2oc3cc(NCCN(C)C)ccc3c(=O)c2c1 | 90.6% (inactive) and 67% (inactive) | 69.8% (inactive) and 53% (inactive) | 87.2% (inactive) and 81.5% (inactive) | 92.7% (inactive) and 76.1% (inactive) | 76.7% (inactive) | 83.6% (inactive) and 70.9% (inactive) | 93.3% (inactive) and 75.5% (inactive) | 100% (inactive) and 101% (inactive) | 83% (inactive) and 58.2% (inactive) | 96.1% (inactive) and 91.3% (inactive) |
| O=C(NC(=O)c1ccc(F)c(Cl)c1)NC1CC1 | 86.5% (inactive) and 74.6% (inactive) | 96.4% (inactive) and 94.5% (inactive) | 105% (inactive) and 122% (inactive) | 104% (inactive) | 104% (inactive) | 98.6% (inactive) and 87.5% (inactive) | 88% (inactive) | 99.8% (inactive) and 96.6% (inactive) | 98.6% (inactive) | 111% (inactive) and 107% (inactive) |
